# High-throughput results (PubChem BioAssay)
# The sample as a whole holds a higher share of hits than the screen did.
# PI4K2A block = inhibitors of human PI4K2A; Q9BTU6; purified PI4K2A, ADP-Glo luminescence, 1 h; hits give low values; activity change, negative = inhibition, % at 76.9 µM; actives 0.13% (n = 420,000); AID 1346378; in the data active means activity change below about -50%; inconclusive means mostly about -30% to -49%;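 further: -100% = wells without enzyme as full effect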
#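 Compounds are screened against recombinant PI4K2A using PI as substrate and ATP, the latter dispensed at 300 microM. Reactions run one hour at ambient temperature before ADP-Glo detection; full inhibition defined by wells lacking enzyme.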
# PGK inhibitor = blocks T. brucei phosphoglycerate kinase. P07378. PGK/GAPDH coupled, Kinase-Glo luminescence, 60 min. Potency, µM (top dose mostly 57.5 µM), for inactives: at the highest dose activity change, negative = inhibition, usual class: inhibitors. actives 0.043% (n = 380,000). AID 602233; further: potency means the concentration at half of the fitted maximal effect; nearly all actives have a fitted effect of over 60% in size
# Target sequence (P07378 whole entry, looked up): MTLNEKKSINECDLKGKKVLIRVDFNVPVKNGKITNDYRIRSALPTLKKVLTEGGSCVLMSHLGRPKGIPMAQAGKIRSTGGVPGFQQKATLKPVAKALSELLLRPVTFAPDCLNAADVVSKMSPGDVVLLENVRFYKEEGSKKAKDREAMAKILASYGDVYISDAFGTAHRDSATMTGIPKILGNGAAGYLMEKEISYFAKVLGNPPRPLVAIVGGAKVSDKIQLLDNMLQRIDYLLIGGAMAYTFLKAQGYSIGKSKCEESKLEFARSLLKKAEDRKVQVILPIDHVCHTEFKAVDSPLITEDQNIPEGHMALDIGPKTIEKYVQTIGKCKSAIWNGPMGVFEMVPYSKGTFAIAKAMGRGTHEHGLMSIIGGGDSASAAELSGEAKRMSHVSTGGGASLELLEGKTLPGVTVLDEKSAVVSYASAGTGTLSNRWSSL
#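 Luminescent ATP detection (Kinase-Glo Plus) follows a 60-minute room-temperature incubation, with wells lacking PGK as controls. Buffer: 100 mM TEA (pH 7.6), 5 mM MgCl2, 0.01% Tween-20. Coupling enzyme GAPDH (100 nM final) supplies unstable 1,3-BPG in-well.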
# PI5P4Ka inh = blocks human PI5P4K alpha kinase activity | P48426 | PI5P4Kalpha enzyme, ADP-Glo luminescence, 60 min; hits give low values | max response, % | actives 1.2% (n = 330,000) | AID 652105; active means max response of -50% or lower; inconclusive means between -30% and -50%; inactive means -30% or higher; further: value at the top dose of about 77 µM
#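 Quantitative HTS of the MLSMR library against PI5P4Kalpha with substrate. ATP added last at 5 microM final; room temperature, 60 minutes. Remaining ATP depleted, ADP converted and read as luminescence.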
# Pin1 inhibitor = human Pin1 inhibition; Q13526; Pin1 FP peptide displacement, HiFluor488, 10 min; Potency, µM (series often up to 115 µM), inactives show at the highest dose activity, negative = inhibition, hits mostly inhibitors; actives 0.009% (n = 390,000); active means well fitted inhibition curve with a large enough effect in the polarisation, with a control signal flat, not every such curve was filed as active; inconclusive means small, poorly fitted or top-dose-only effect, or effect the other way, or a change in a side signal; inactive means no such curve, though single readings can be large or run the other way; the % refers to the polarisation; further: potency means the concentration at half of the fitted maximal effect
# Target sequence (Q13526 whole entry, looked up): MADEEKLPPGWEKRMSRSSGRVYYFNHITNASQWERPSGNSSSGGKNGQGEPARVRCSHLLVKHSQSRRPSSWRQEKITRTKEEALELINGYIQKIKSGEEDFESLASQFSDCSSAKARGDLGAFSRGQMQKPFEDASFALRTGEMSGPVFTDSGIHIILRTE
# Tb PFK inh = T. brucei PFK enzyme inhibition; actives 0.17% (n = 330,000); Potency, µM (doses to about 57.5 µM), for the others: at the highest dose activity, negative = inhibition, most hits filed as inhibitors; T. brucei PFK, ADP-Glo luminescence;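 further: potency means the concentration at half of the fitted maximal effect; 0% = uninhibited 1x PFK enzyme wells and -100% = no-enzyme wells; nearly all actives have a fitted effect of over 60% in size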
#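 PFK 1.25 nM, F6P 0.5 mM, ATP 0.1 mM, 0.1 M TEA pH 8.0, 5 mM MgCl2, 0.01% Tween20, 0.1% BSA; 45 min RT. ADP-Glo readout. qHTS titration up to 57 uM; curves fitted, compounds curve-classed.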
# ADP-Glo counter = ADP-Glo luciferase interference, PI5P4K counter-screen; shares compounds with PI5P4Ka inh; ADP-Glo detection counter-screen, luciferase luminescence, no enzyme; Potency, µM (doses to about 76.9 µM), for inactives: at the top dose activity change, negative = inhibition, most hits filed as inhibitors; 1,100 tested, under 10 active; AID 743285
# * = called active by the depositor; i = inactive; ? = inconclusive; . = no result given. Unless noted, the call rests on the fitted dose curve; in most records, active means well fitted curve in the direction sought with a large enough effect; inconclusive means small, poorly fitted or top-dose-only effect, or another doubt; inactive means no such curve, though single readings can be large; an effect the other way counts as inactive or inconclusive. Unless noted, on the % scale 0 is the no-effect control and ±100 the full control effect.
SMILES,PI4K2A block,PGK inhibitor,PI5P4Ka inh,Pin1 inhibitor,Tb PFK inh,ADP-Glo counter
Cc1nc2c(nnn2Cc2ccccc2)c(=O)[nH]1,-4,-6%,-88*,-8%,-9%,2%
CCC(C)Nc1nc(C)nc2c1nnn2Cc1ccccc1 (stereo not drawn),2,.,.,.,.,.
COc1ccc(N2CC(C(=O)Nc3nc4ccc(S(C)(=O)=O)cc4s3)CC2=O)cc1 (stereo not drawn),-8,-2%,-53*,?,0%,1%
COc1ccccc1CNc1nc(NCc2ccc(C(C)C)cc2)c2sccc2n1,-3,.,.,.,.,-5%
Cc1cc2c(s1)c1cnn(Cc3cc(OC(F)(F)F)ccc3F)c(=O)c1n2C,.,.,.,1%,.,.
Cn1cccc1C(=O)OCc1nc2ccccc2c(=O)[nH]1,-23,-6%,-53*,?,0%,-11%
Cc1ccc(N2C(=O)c3ccccc3C2=O)c(C)c1,.,.,.,1%,.,.
CCOC(=O)Cn1cc(CN2CCS(=O)(=O)N(Cc3ccccc3)C(C(=O)OC)C2)nn1 (stereo not drawn),-4,.,.,.,.,.
Clc1ccc2nc(CSc3nc4ccccc4o3)cn2c1,-7,-12%,-83*,4%,11%,-7%
Cc1cc(NC(=O)CN2CCN(C)CC2)no1,6,i,-51*,-2%,-4%,3%
O=[N+]([O-])c1ccc(N=Nc2ccc(O)cc2O)cc1,-6,-9%,-17,-3%,-4%,.
CCOC(=O)C(C)N1C(=O)S/C(=C\c2ccc(-c3ccccc3C(=O)O)o2)C1=O (stereo not drawn),-12,.,?,-14%,-25%,.
COc1ccc(/C=C(/C#N)c2nc(-c3ccc(-c4ccccc4)cc3)cs2)cc1,-2,-6%,.,-5%,.,.
Cc1cccc(N2CCN(CC(=O)NCc3ccccc3)CC2)c1C,-7,i,-5,5%,2%,.
N#Cc1cc(-c2cccc(Cl)c2)c[nH]c1=O,3,-4%,-6,-8%,-5%,.
COc1ccccc1NC(=O)Cc1nnc(SCC(=O)Nc2ccccc2F)n1C,3,1%,-67*,0%,0%,-7%
CCOC(=O)CC[C@@H]1CC[C@]2(CCCN(Cc3ccc(Cl)cc3)C2)O1,1,.,.,.,.,.
CN(Cc1ccccc1)C(=O)c1csc([C@H]2C[C@H](O)[C@@H](CO)O2)n1,-9,.,0,.,.,-3%
CCCNC(=O)CSc1nnc(-c2ccco2)n1C,0,-3%,-51*,0%,-6%,-3%
CCOc1cc(/C=C2\N=C(SC)SC2=O)cc([N+](=O)[O-])c1OC(C)=O,-16,-6%,?,-19%,6%,.
Cc1ccc(-c2cc(C(=O)O)c3cc(Br)ccc3n2)o1,-13,-13%,-69*,73%,-22%,0%
COc1ccc(-c2cc(-c3nnc(SCC(=O)NC4CCCCC4)n3N)[nH]n2)cc1,1,.,.,.,.,.
COCc1ccc2oc(C(=O)O)cc2c1,-1,i,-68*,3%,-2%,0%
COc1ccc(-c2cc(C(=O)N(C3CCCCC3)C3CCCCC3)no2)cc1,2,.,.,.,.,.
CN(C)c1ccc2nc3ccc(=O)cc-3sc2c1,-26,?,-73*,.,.,?
SMILES,PI4K2A block,PGK inhibitor,PI5P4Ka inh,Pin1 inhibitor,Tb PFK inh,ADP-Glo counter
CC(C)CN1CN2Cc3cc(F)ccc3C2CS1(=O)=O (stereo not drawn),-2,.,.,.,.,.
CCn1c(CC(=O)Nc2ccccc2Cl)nnc1SCC(=O)NC1CCCC1,-2,5%,0,1%,0%,.
O=C(Oc1cccc2c(O)cccc12)c1ccco1,-14,-6%,-54*,?,.,0%
O=C(NC1CC1)C1=C[C@@H](c2c[nH]c3ccccc23)C[C@@H](OCc2ccc(CO)cc2)O1,-10,-1%,-51*,34%,0%,-7%
COc1cccc(N2CCN(CC(=O)NC(=O)NCc3ccco3)CC2)c1,9,-1%,-71*,?,12%,1%
Cc1cnc(NC(=O)c2sc(Nc3ccccc3)nc2N)o1,-1,-3%,-55*,0%,-1%,0%
C/C(=N\NC(=O)c1ccccc1F)c1ccc2c(c1)Nc1ccccc1S2,-4,-1%,8,?,-6%,.
O=C(O)c1ccc(NS(=O)(=O)c2ccc3c(c2)C2C=CCC2C(c2ccccc2F)N3)cc1 (stereo not drawn),-2,-2%,-51*,.,?,-3%
COc1ccc(CCn2c(O)cc3nn(-c4nc5ccccc5s4)c(=O)c-3c2C)cc1,-26,i,-81*,.,16%,3%
O=C(Nc1cc(S(=O)(=O)N2CCOCC2)ccc1N1CCCC1)c1ccc2c(c1)S(=O)(=O)c1ccccc1C2=O,2,4%,-77*,-10%,-18%,-11%
COc1ccccc1NC(=S)OC1CCC12CCC(c1ccccc1)CC2 (stereo not drawn),0,.,.,.,.,.
CSc1ccc(/C=C/c2nc3ccccc3n2S(=O)(=O)c2ccc(Br)cc2)cc1,?,?,.,-9%,.,.
CCN(CC)C(=O)c1[nH]cnc1C(=O)Nc1ccc(Cl)cc1,-4,i,7,-1%,-2%,.
O=C(CCN1CCc2ccccc2C(c2ccccc2)C1)c1ccc2c(c1)OCCO2 (stereo not drawn),12,i,-54*,10%,-9%,-11%
CCCCC#Cc1nc(NC)c2ncn([C@@H]3O[C@H](CO)[C@@H](O)[C@H]3O)c2n1,-6,.,.,.,.,.
